# Out of some 2,100 compounds screened, about 940 (45%) were called active. Inconclusive results (about 48%) are left out. Calls come from the whole dose curve; as a rule, active = well fitted inhibition curve with a large enough effect; inconclusive = small, poorly fitted or top-dose-only effect; inactive = no such curve, though single readings can be large or run the other way. The set was probably picked from earlier hits. Some of the results follow.
# Assay: Confirmatory qHTS for Inhibitors of ATXN expression; note: nearly all actives have a fitted effect of over 65% in size;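 for activity change, negative = inhibition: 0% = DMSO vehicle wells and -100% = medium-only wells without cells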
# Details: ATXN2-luciferase reporter cells, luminescence, 24 h; series mostly up to 11.5 µM; activity change, negative = inhibition: at the top concentration
# Summary of the method: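 A titration, incubated 24 h with reporter cells expressing ATXN2-luciferase. Luminescence (SteadyGlo) gives ATXN2 expression, multiplexed GF-AFC fluorescence gives viability; normalised to DMSO and medium-only wells.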
# Potency is the fitted concentration of half-maximal effect.
SMILES,Potency,"activity change, negative = inhibition"
O=C(COc1ccc(Cl)cc1)N/N=C/c1cccc2cccnc12,25.1 µM (active),–
COc1cccc(/C=N/NC(=O)Cn2nc(C)c([N+](=O)[O-])c2C)c1O,14.1 µM (active),–
Cc1cccn2c(=O)c3cc(C(=O)NCCN4CCOCC4)c(=N)n(Cc4ccc(F)cc4)c3nc12,7.08 µM (active),–
Cc1cc(Cl)c(C(=O)Nc2cccc(C(F)(F)F)c2)c(C)n1,11.2 µM (active),–
COc1cc(OC)cc(-c2cc3nc(C)c(CCC(=O)O)c(C)n3n2)c1,0.562 µM (active),–
O=C(Nc1nc(-c2ccccc2)cs1)c1ccccc1NS(=O)(=O)c1ccc(F)cc1,2 µM (active),–
CCCc1cc(=O)[nH]c(-n2[nH]c3c(c2=O)CCCC3)n1,15.8 µM (active),–
COc1ccccc1N(CC(=O)N/N=C(\C)c1ccccc1O)S(=O)(=O)c1ccc(C)cc1,15.8 µM (active),–
Cc1ccc2sc(N(CCCN(C)C)C(=O)c3ccc(S(=O)(=O)N4CCCCCC4)cc3)nc2c1C,28.2 µM (active),–
C=CCOC(=O)C1=C[C@@H](c2ccc3c(c2)OCO3)C[C@@H](OCCCCO)O1,–,-7.67% [at 57.5 µM] (inactive)
COc1cc(/C=C/c2ccc3cccc(O)c3n2)cc(OC)c1OC,–,-20.7% [at 57.5 µM] (inactive)
CN(C)S(=O)(=O)c1ccc(-c2csc(N/N=C/c3ccco3)n2)cc1,2.82 µM (active),–
O=C(CCN1C(=O)C2CC=CCC2C1=O)Nc1nc(-c2ccc(F)c(F)c2)cs1 (stereo not drawn),–,-4.12% [at 57.5 µM] (inactive)
CCN(CC)CCC(=O)Nc1cccc2c1C(=O)c1ccccc1C2=O,1.58 µM (active),–
O=C(N/N=C\c1cc(Cl)ccc1O)c1ccc(S(=O)(=O)N2CCCCC2)cc1,0.708 µM (active),–
CCc1ccc(NC(=O)COc2ccc(/C=C(/C#N)c3nc4ccccc4[nH]3)cc2OC)cc1,3.55 µM (active),–
O=C(N/N=C/c1cc(Br)ccc1OC(=O)c1ccc(Br)cc1)c1ccncc1,2.82 µM (active),–
COCC(C)n1c(C)cc(C(=O)COC(=O)c2cccn2C)c1C (stereo not drawn),2.24 µM (active),–
CC[n+]1ccccc1/C=C1\Sc2ccc(C)cc2N1C,8.91 µM (active),–
O=C(N/N=C/c1ccccc1O)C1CC(=O)N(c2ccc(F)cc2)C1 (stereo not drawn),3.55 µM (active),–
CCOC(=O)c1c(SCCN2CCCCC2)n(-c2ccccc2)c(=S)n(-c2ccccc2)c1=O,22.4 µM (active),–
Cc1cc(Oc2ccc(Cl)cc2)nc(-c2ccccn2)n1,–,-20.3% [at 57.5 µM] (inactive)
CCn1c2ccccc2c2cc(/C=N/NC(=O)c3ccccc3)ccc21,3.16 µM (active),–
COc1ccc(S(=O)(=O)N(C)C)cc1NC(=O)C1CCN(c2ncnc3sc(C)c(C)c23)CC1,22.4 µM (active),–

SMILES,Potency,"activity change, negative = inhibition"
Cc1cc(NC(=O)CSc2nc3c(sc4ccccc43)c(=O)n2CCCN2CCOCC2)n[nH]1,1.58 µM (active),–
COc1cccc(N2CCN(c3nc(-c4ccccc4C)cc(=O)[nH]3)CC2)c1,0.398 µM (active),–
CC(C)C1Cc2c(sc3[nH]c(=S)n(Cc4ccccc4)c(=O)c23)CO1 (stereo not drawn),12.6 µM (active),–
Cc1cc2oc3ccc(NCCC4CCCN4C)cc3c(=O)c2cc1C (stereo not drawn),31.6 µM (active),–
O=C(Nc1ccc(Cl)cc1)Nc1nc(-c2sccc2Br)cs1,6.31 µM (active),–
O=c1nc(N/N=C/c2ccccn2)cn[nH]1,28.2 µM (active),–
COc1ccc(-c2csc3ncnc(Sc4nnnn4C)c23)cc1,3.16 µM (active),–
Cc1nnc(SC(C)C(=O)Nc2ccc(Cl)cn2)n1Cc1ccccc1 (stereo not drawn),–,-20.6% [at 57.5 µM] (inactive)
Cc1cc(C)nc(/N=C(\N)Nc2ccc(C(C)C)cc2)n1,2.24 µM (active),–
CCSc1nc2ccccc2n1C(=O)/C=C\c1ccc(OC)c(OC)c1,8.91 µM (active),–
Cc1cc(Cl)ccc1-c1cc2nc(NCCCN(C)C)n(C)c(=O)c2s1,–,-5.65% (inactive)
Oc1ccc(Cc2ccccc2)c2cccnc12,10 µM (active),–
COc1ccc(-c2csc(NC(=O)c3ccccc3NS(=O)(=O)c3ccc(F)c(F)c3)n2)cc1,1.78 µM (active),–
O=C(CCc1ccccc1)N/N=C/c1cc(Br)ccc1O,1.12 µM (active),–
CC(C)[C@H](CO)Nc1nc(NCc2ccc(S(N)(=O)=O)cc2)c2ncn(C(C)C)c2n1,2 µM (active),–
CCOC(=O)[C@H]1[C@H]2COc3ccc(OC)cc3[C@@H]2N2C(=O)c3cc(OC)c(OC)cc3NC(=O)[C@@]12C,–,-9.99% (inactive)
NS(=O)(=O)c1ccc(Nc2nc(-c3ccc(F)cc3)cs2)cc1,–,-25.8% (inactive)
OC(c1ccc(Cl)cc1)c1ncc(-c2cccc(C(F)(F)F)c2)[nH]1 (stereo not drawn),–,-16.3% (inactive)
O=[N+]([O-])c1cc(CN2CCN(c3ccccc3)CC2)c(O)c2ncccc12,3.16 µM (active),–
CCOc1ccccc1C(=O)Nc1ccc2nc(N3CCN(c4ncccn4)CC3)cc(C)c2c1,7.94 µM (active),–
Cc1ccc2c(Cl)cc(Cl)c(O)c2n1,5.62 µM (active),–
O=C(COc1nsnc1N1CCOCC1)N/N=C/c1ccccc1O,14.1 µM (active),–
CCCCCCc1cc2cc(S(=O)(=O)c3ccc(C)cc3)c(=O)oc2cc1O,–,-15.6% (inactive)
COc1cc(Br)cc(/C=N/NC(=O)Cc2ccc(C(F)(F)F)cc2[N+](=O)[O-])c1O,10 µM (active),–

SMILES,Potency,"activity change, negative = inhibition"
CC(C)c1ccc2c(c1)C(N1CCNCC1)Cc1ccc(F)cc1S2 (stereo not drawn),28.2 µM (active),–
CC(C)(CO)NCc1c(OCc2ccc(Cl)cc2)ccc2ccccc12,14.1 µM (active),–
CC(Nc1ccccc1CO)C(=O)Nc1cccc(Cl)c1Cl (stereo not drawn),2.24 µM (active),–
Oc1c(C(Nc2ccccn2)c2ccccn2)ccc2cccnc12 (stereo not drawn),3.16 µM (active),–
COc1ccc(O)c(/C=N/NC(=O)CCC(=O)Nc2cccc(C)c2)c1,14.1 µM (active),–
O=C(/C=C/c1ccco1)Oc1cc(Br)cc(/C=N/NC(=O)c2ccccc2O)c1,0.447 µM (active),–
COc1ccccc1CNc1nc(NCc2ccc(NC(C)=O)cc2)c2sccc2n1,3.16 µM (active),–
Cc1nc(SC2CC(=O)N(c3ccccc3)C2=O)n[nH]1 (stereo not drawn),–,5.8% [at 57.5 µM] (inactive)
O=C(NNC(=O)c1cnccn1)c1ccc(Cl)c(Cl)c1,15.8 µM (active),–
S=C(Nc1ccccc1)Nc1ccc(OCc2ccc(Cl)cc2Cl)cc1,2.51 µM (active),–
CS(=O)(=O)Nc1ccccc1C(=O)Nc1cc(Cl)cc(Cl)c1,2.51 µM (active),–
CCc1ccc(-c2csc(NC(=O)C3CC(=O)N(c4ccc5c(c4)OCCO5)C3)n2)cc1 (stereo not drawn),11.2 µM (active),–
O=C(N/N=C/c1ccccc1O)C1CCCC1,28.2 µM (active),–
O=C(N/N=C/c1ccc([N+](=O)[O-])s1)c1ccccc1,12.6 µM (active),–
CCOc1cc(/C=N/Nc2cc(C)nc(-n3nc(C)cc3C)n2)ccc1O,0.708 µM (active),–
O=C(Nc1ccc(NC(=O)c2ccco2)cc1)c1ccc2c(c1)OCCO2,14.1 µM (active),–
Cc1ccc(SCCC(=O)N/N=C/c2ccccc2O)cc1,3.55 µM (active),–
CCn1c2ccccc2c2cc(NC(=O)COC(=O)Cc3cn4ccsc4n3)ccc21,1.26 µM (active),–
O=C(Nc1nc(-c2ccccn2)cs1)c1ccc(F)c(S(=O)(=O)N2CCOCC2)c1,1.78 µM (active),–
CCCC(=O)NC(c1ccc(OC)cc1)c1ccc2cccnc2c1O (stereo not drawn),2.24 µM (active),–
COc1cccc(/C=N/Nc2ncnc3c2ncn3Cc2ccccc2)c1O,0.708 µM (active),–
Cc1cc(C(=O)N/N=C/c2cc(Br)cc([N+](=O)[O-])c2O)c2ccccc2n1,3.16 µM (active),–
COc1ccc(NC(=O)c2cc(-c3cc(Cl)ccc3OC)n[nH]2)cc1OC,0.631 µM (active),–
COC(=O)c1ccc(N2CCOCC2)c(NC(=O)Nc2cccc(OC)c2)c1,–,-5.44% (inactive)

SMILES,Potency,"activity change, negative = inhibition"
Cc1ccc(N=Nc2ccc(O)c3ncccc23)cc1,3.16 µM (active),–
Cn1c(/C=C/c2ccc(Cl)cc2Cl)c([N+](=O)[O-])c(=O)n(C)c1=O,11.2 µM (active),–
O=C(CSCc1ccc(Cl)cc1)Nc1cc([N+](=O)[O-])ccc1O,–,-3.54% (inactive)
Cc1cccc(OCCCC(=O)Nc2nc3ccccc3[nH]2)c1,0.891 µM (active),–
CCOC(=O)Cn1cc(C(=O)c2ccco2)c2ccccc21,–,2.65% (inactive)
COc1cccc(/C=N/NC(=O)c2ccc(-c3ccccc3)cc2)c1O,2 µM (active),–
O=C(CCC(=O)Nc1cc(C(F)(F)F)ccc1Cl)N/N=C\c1cc([N+](=O)[O-])ccc1O,3.16 µM (active),–
Cc1[nH]n2c(=O)cc(C(C)(C)C)nc2c1-c1ccccc1,7.08 µM (active),–
COc1ccc(-c2noc(CCCC(=O)NC3CCCC3)n2)cc1,8.91 µM (active),–
CCOC(=O)C1CCN(c2cc3c(cc2NC(=O)c2ccccc2OCC)n(C)c(=O)n3C)CC1,28.2 µM (active),–
COc1cccc(/C=N/NC(=O)c2cc3c(OC)cccc3[nH]2)c1O,2.24 µM (active),–
COc1ccc(Cc2[nH]n3c(=O)cc(C(C)C)nc3c2-c2ccccc2)cc1,8.91 µM (active),–
CC(=O)N1c2ccc(S(=O)(=O)N3CCC(C(=O)Nc4cccc(C(F)(F)F)c4)CC3)cc2CC1C (stereo not drawn),14.1 µM (active),–
O=C1C=CCC(/C=C/c2ccccc2)O1 (stereo not drawn),6.31 µM (active),–
Cc1csc(NC(=O)COCC(=O)O)c1-c1nc2ccccc2s1,15.8 µM (active),–
COc1ccc(/C=C2\CN(Cc3ccccc3)C/C(=C\c3ccc(OC)c(O)c3)C2=O)cc1O,3.98 µM (active),–
CCCCCn1c(=O)c2ccccc2n2c(CCl)nnc12,15.8 µM (active),–
O=C(NCc1ccccc1C(F)(F)F)c1cccc2c1C(=O)c1ccc(N3CCC(N4CCCCC4)CC3)cc1S2(=O)=O,3.16 µM (active),–
COc1ccc(OC)c(C(=O)/C=C/c2ccccc2C(F)(F)F)c1,3.16 µM (active),–
COc1ccccc1-n1c(-c2ccccc2)c[n+]2c1CCc1ccccc1-2,7.94 µM (active),–
Cc1cccc(C2=NN(c3ccccc3)[C@H](CO)[C@H]2c2ccc(Cl)cc2)c1,–,-19.7% (inactive)

# Reference: PubChem BioAssay AID1745848 (National Center for Advancing Translational Sciences (NCATS), 2022)
